The supplement of paper PMC4466140

How the values were obtained:
Assay in all cases: SPOT peptide array binding signal intensity (averaged, normalized) (arbitrary units (background-subtracted, floor 0; scale differs between SH3 domains)); higher = stronger binding of the SH3 domain to the peptide
SpBzz1-D2 = target: SpBzz1-D2
Summary of the method: (§1)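 The binding signal is the normalized, background-subtracted spot intensity averaged over replicates; its arbitrary units differ between domains. It was obtained by incubating 10 μg/ml GST-fused SH3 domains from four yeast species overnight at 4°C in TBS-based blocking buffer on cellulose membranes with synthetic 15-mer peptides, cysteines replaced by serines, then detecting with anti-GST antibody, HRP anti-mouse secondary and luminol.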

SpCyk3 = target: SpCyk3
Summary of the method: as §1

SpHof1 = target: SpHof1
Summary of the method: as §1

SpHof1-2 = target: SpHof1-2
Summary of the method: as §1

SpHof1-3 = target: SpHof1-3
Summary of the method: as §1

SpHse1 = target: SpHse1
Summary of the method: as §1

SpLsb1 = target: SpLsb1
Summary of the method: as §1

SpLsb4 = target: SpLsb4
Summary of the method: as §1

SpMyo1 = target: SpMyo1
Summary of the method: as §1

SpNbp2 = target: SpNbp2
Summary of the method: as §1

SpPex13 = target: SpPex13
Summary of the method: as §1

SpRvs167 = target: SpRvs167
Summary of the method: as §1

SpSla1-D1-D2 = target: SpSla1-D1-D2
Summary of the method: as §1

SpSla1-D3 = target: SpSla1-D3
Summary of the method: as §1

AgAbp1 = target: AgAbp1
Summary of the method: as §1

AgBbc1 = target: AgBbc1
Summary of the method: as §1

AgBem1-D1 = target: AgBem1-D1
Summary of the method: as §1

AgBzz1-D1 = target: AgBzz1-D1
Summary of the method: as §1

AgBzz1-D2 = target: AgBzz1-D2
Summary of the method: as §1

AgCyk3 = target: AgCyk3
Summary of the method: as §1

AgFus1 = target: AgFus1
Summary of the method: as §1

AgHof1 = target: AgHof1
Summary of the method: as §1

AgHse1 = target: AgHse1
Summary of the method: as §1

AgLsb1 = target: AgLsb1
Summary of the method: as §1

AgLsb4 = target: AgLsb4
Summary of the method: as §1

AgMyo5 = target: AgMyo5
Summary of the method: as §1

AgNbp2 = target: AgNbp2
Summary of the method: as §1

AgRvs167 = target: AgRvs167
Summary of the method: as §1

AgSho1 = target: AgSho1
Summary of the method: as §1

AgSla1-D1-D2 = target: AgSla1-D1-D2
Summary of the method: as §1

AgSla1-D3 = target: AgSla1-D3
Summary of the method: as §1

CaAbp1-D1 = target: CaAbp1-D1
Summary of the method: as §1

CaAbp1-D2 = target: CaAbp1-D2
Summary of the method: as §1

CaBbc1 = target: CaBbc1
Summary of the method: as §1

CaBem1-D1 = target: CaBem1-D1
Summary of the method: as §1

CaBzz1-D1 = target: CaBzz1-D1
Summary of the method: as §1

CaBzz1-D2 = target: CaBzz1-D2
Summary of the method: as §1

CaCyk3 = target: CaCyk3
Summary of the method: as §1

CaFus1 = target: CaFus1
Summary of the method: as §1

CaHof1 = target: CaHof1
Summary of the method: as §1

CaHse1 = target: CaHse1
Summary of the method: as §1

CaLsb1 = target: CaLsb1
Summary of the method: as §1

CaLsb4 = target: CaLsb4
Summary of the method: as §1

CaMyo5 = target: CaMyo5
Summary of the method: as §1

CaNbp2 = target: CaNbp2
Summary of the method: as §1

CaRvs167 = target: CaRvs167
Summary of the method: as §1

CaRvs167-3 = target: CaRvs167-3
Summary of the method: as §1

CaSho1 = target: CaSho1
Summary of the method: as §1

CaSla1-D1-D2 = target: CaSla1-D1-D2
Summary of the method: as §1

CaSla1-D3 = target: CaSla1-D3
Summary of the method: as §1

ScAbp1 = target: ScAbp1
Summary of the method: as §1

ScBbc1 = target: ScBbc1
Summary of the method: as §1

ScBem1-D1 = target: ScBem1-D1
Summary of the method: as §1

ScBzz1-D1 = target: ScBzz1-D1
Summary of the method: as §1

ScBzz1-D2 = target: ScBzz1-D2
Summary of the method: as §1

ScCyk3 = target: ScCyk3
Summary of the method: as §1

ScFus1 = target: ScFus1
Summary of the method: as §1

ScHof1 = target: ScHof1
Summary of the method: as §1

ScHse1 = target: ScHse1
Summary of the method: as §1

ScLsb1 = target: ScLsb1
Summary of the method: as §1

ScLsb2 = target: ScLsb2
Summary of the method: as §1

ScLsb3 = target: ScLsb3
Summary of the method: as §1

ScLsb4 = target: ScLsb4
Summary of the method: as §1

ScMyo3 = target: ScMyo3
Summary of the method: as §1

ScMyo5 = target: ScMyo5
Summary of the method: as §1

ScNbp2 = target: ScNbp2
Summary of the method: as §1

ScPex13 = target: ScPex13
Summary of the method: as §1

ScRvs167 = target: ScRvs167
Summary of the method: as §1

ScSho1 = target: ScSho1
Summary of the method: as §1

ScSla1-D1-D2 = target: ScSla1-D1-D2
Summary of the method: as §1

ScSla1-D3 = target: ScSla1-D3
Summary of the method: as §1

SpAbp1-D1 = target: SpAbp1-D1
Summary of the method: as §1

SpBbc1 = target: SpBbc1
Summary of the method: as §1

SpBzz1-D1 = target: SpBzz1-D1
Summary of the method: as §1

Binder: TPEIPPPLPPKIMVH
- SPOT peptide array binding signal intensity (SpBzz1-D2): ≤ 0
- SPOT peptide array binding signal intensity (SpCyk3): ≤ 0
- SPOT peptide array binding signal intensity (SpHof1): ≤ 0
- SPOT peptide array binding signal intensity (SpHof1-2): 0.5
- SPOT peptide array binding signal intensity (SpHof1-3): ≤ 0
- SPOT peptide array binding signal intensity (SpHse1): 148
- SPOT peptide array binding signal intensity (SpLsb1): 463
- SPOT peptide array binding signal intensity (SpLsb4): 852
- SPOT peptide array binding signal intensity (SpMyo1): 723
- SPOT peptide array binding signal intensity (SpNbp2): ≤ 0
- SPOT peptide array binding signal intensity (SpPex13): 9
- SPOT peptide array binding signal intensity (SpRvs167): 1520
- SPOT peptide array binding signal intensity (SpSla1-D1-D2): ≤ 0
- SPOT peptide array binding signal intensity (SpSla1-D3): ≤ 0

Binder: NFLRLLIGLPSQNEL
- SPOT peptide array binding signal intensity (AgAbp1): ≤ 0
- SPOT peptide array binding signal intensity (AgBbc1): 4.25
- SPOT peptide array binding signal intensity (AgBem1-D1): 132
- SPOT peptide array binding signal intensity (AgBzz1-D1): 17.5
- SPOT peptide array binding signal intensity (AgBzz1-D2): 6.5
- SPOT peptide array binding signal intensity (AgCyk3): 3.5
- SPOT peptide array binding signal intensity (AgFus1): 950
- SPOT peptide array binding signal intensity (AgHof1): 31.5
- SPOT peptide array binding signal intensity (AgHse1): 2760
- SPOT peptide array binding signal intensity (AgLsb1): ≤ 0
- SPOT peptide array binding signal intensity (AgLsb4): 248
- SPOT peptide array binding signal intensity (AgMyo5): 2.75
- SPOT peptide array binding signal intensity (AgNbp2): 39
- SPOT peptide array binding signal intensity (AgRvs167): 2
- SPOT peptide array binding signal intensity (AgSho1): 263
- SPOT peptide array binding signal intensity (AgSla1-D1-D2): 50
- SPOT peptide array binding signal intensity (AgSla1-D3): 4.5
- SPOT peptide array binding signal intensity (CaAbp1-D1): ≤ 0
- SPOT peptide array binding signal intensity (CaAbp1-D2): ≤ 0
- SPOT peptide array binding signal intensity (CaBbc1): ≤ 0
- SPOT peptide array binding signal intensity (CaBem1-D1): ≤ 0
- SPOT peptide array binding signal intensity (CaBzz1-D1): 39
- SPOT peptide array binding signal intensity (CaBzz1-D2): 37
- SPOT peptide array binding signal intensity (CaCyk3): 4
- SPOT peptide array binding signal intensity (CaFus1): 2560
- SPOT peptide array binding signal intensity (CaHof1): 1.5
- SPOT peptide array binding signal intensity (CaHse1): 156
- SPOT peptide array binding signal intensity (CaLsb1): 2.5
- SPOT peptide array binding signal intensity (CaLsb4): 3
- SPOT peptide array binding signal intensity (CaMyo5): 8.25
- SPOT peptide array binding signal intensity (CaNbp2): 259
- SPOT peptide array binding signal intensity (CaRvs167): 72
- SPOT peptide array binding signal intensity (CaRvs167-3): 143
- SPOT peptide array binding signal intensity (CaSho1): 731
- SPOT peptide array binding signal intensity (CaSla1-D1-D2): ≤ 0
- SPOT peptide array binding signal intensity (CaSla1-D3): 41.2
- SPOT peptide array binding signal intensity (ScAbp1): ≤ 0
- SPOT peptide array binding signal intensity (ScBbc1): 0.5
- SPOT peptide array binding signal intensity (ScBem1-D1): 18
- SPOT peptide array binding signal intensity (ScBzz1-D1): 19
- SPOT peptide array binding signal intensity (ScBzz1-D2): 21
- SPOT peptide array binding signal intensity (ScCyk3): 101
- SPOT peptide array binding signal intensity (ScFus1): 1020
- SPOT peptide array binding signal intensity (ScHof1): 1.5
- SPOT peptide array binding signal intensity (ScHse1): 2880
- SPOT peptide array binding signal intensity (ScLsb1): 0.75
- SPOT peptide array binding signal intensity (ScLsb2): ≤ 0
- SPOT peptide array binding signal intensity (ScLsb3): 276
- SPOT peptide array binding signal intensity (ScLsb4): ≤ 0
- SPOT peptide array binding signal intensity (ScMyo3): 4
- SPOT peptide array binding signal intensity (ScMyo5): ≤ 0
- SPOT peptide array binding signal intensity (ScNbp2): 53
- SPOT peptide array binding signal intensity (ScPex13): ≤ 0
- SPOT peptide array binding signal intensity (ScRvs167): 11.7
- SPOT peptide array binding signal intensity (ScSho1): 1160
- SPOT peptide array binding signal intensity (ScSla1-D1-D2): ≤ 0
- SPOT peptide array binding signal intensity (ScSla1-D3): 8.5
- SPOT peptide array binding signal intensity (SpAbp1-D1): 1
- SPOT peptide array binding signal intensity (SpBbc1): 3.75
- SPOT peptide array binding signal intensity (SpBzz1-D1): 22
- SPOT peptide array binding signal intensity (SpBzz1-D2): ≤ 0
- SPOT peptide array binding signal intensity (SpCyk3): 7
- SPOT peptide array binding signal intensity (SpHof1): 121
- SPOT peptide array binding signal intensity (SpHof1-2): 31.5
- SPOT peptide array binding signal intensity (SpHof1-3): 443
- SPOT peptide array binding signal intensity (SpHse1): 3340
- SPOT peptide array binding signal intensity (SpLsb1): ≤ 0
- SPOT peptide array binding signal intensity (SpLsb4): ≤ 0
- SPOT peptide array binding signal intensity (SpMyo1): 0.5
- SPOT peptide array binding signal intensity (SpNbp2): 52.5
- SPOT peptide array binding signal intensity (SpPex13): 52
- SPOT peptide array binding signal intensity (SpRvs167): 9.83
- SPOT peptide array binding signal intensity (SpSla1-D1-D2): 4
- SPOT peptide array binding signal intensity (SpSla1-D3): 8
